# The entries come from a sample that favours hits as a whole.
# TSHR ag: agonists of human thyroid stimulating hormone receptor | P16473 | HEK293-CNG-TSHR cells (CNG channel as cAMP sensor), membrane potential dye, cAMP | Potency, µM (highest dose often 57.1 µM), usual class: activators | 0.48% of 73,000 active | AID 926; active = well fitted activation curve with a large enough effect in the main read-out, with a control signal flat, not every such curve was filed as active; inconclusive = small, poorly fitted or top-dose-only effect, or a change in a side signal; inactive = no such curve, though single readings can be large or run the other way; reference of the percent scale not stated here;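 note: the control signal comes from parental cells without the receptor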
# Target sequence (P16473 whole entry, looked up): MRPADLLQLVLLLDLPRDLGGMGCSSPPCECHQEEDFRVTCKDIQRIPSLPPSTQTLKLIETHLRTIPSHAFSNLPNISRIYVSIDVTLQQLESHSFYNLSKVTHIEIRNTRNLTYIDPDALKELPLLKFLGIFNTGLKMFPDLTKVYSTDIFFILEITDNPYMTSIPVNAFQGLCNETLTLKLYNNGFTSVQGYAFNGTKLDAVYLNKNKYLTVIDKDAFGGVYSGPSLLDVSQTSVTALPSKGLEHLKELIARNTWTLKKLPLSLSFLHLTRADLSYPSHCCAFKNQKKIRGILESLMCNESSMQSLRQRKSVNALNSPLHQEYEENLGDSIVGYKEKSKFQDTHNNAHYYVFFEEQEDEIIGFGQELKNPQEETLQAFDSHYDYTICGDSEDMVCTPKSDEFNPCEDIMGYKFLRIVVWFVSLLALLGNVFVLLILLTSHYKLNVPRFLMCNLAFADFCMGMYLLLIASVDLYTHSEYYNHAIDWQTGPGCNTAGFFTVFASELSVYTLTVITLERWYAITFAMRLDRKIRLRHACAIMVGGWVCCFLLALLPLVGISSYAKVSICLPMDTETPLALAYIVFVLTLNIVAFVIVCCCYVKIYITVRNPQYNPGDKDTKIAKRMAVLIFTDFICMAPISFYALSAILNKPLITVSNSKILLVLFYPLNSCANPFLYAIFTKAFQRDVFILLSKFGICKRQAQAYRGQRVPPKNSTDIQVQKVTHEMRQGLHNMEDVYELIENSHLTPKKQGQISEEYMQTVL
#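 cAMP rise detected as CNG-channel membrane depolarization by fluorescent dye (emission 590 nm), 30 min after compound, following 60 min dye loading containing 100 uM RO 20-1724 at room temperature. Cells: TSHR/CNG HEK 293, with parental CNG HEK 293 as control.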
# Imprint erasure: genomic imprint erasure induction; Potency, µM (highest dose often 60.7 µM), hits mostly activators; AID 1948; mouse ES Peg3-LacZ reporter, beta-gal luminescence, 40 h; 0.02% of 110,000 active
#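 Imprint erasure is scored as LacZ activity from the silenced maternal Peg3 allele in feeder-free female ES cells cultured 40 h with LIF. Luminescence is normalized to in-plate negative controls and fitted to the Hill equation.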
# HEK293 cAMP cs: counter-screen for TSHR agonists: cAMP increase in parental HEK293; parental HEK293 CNG cAMP sensor, membrane potential fluorescence; Potency, µM (top dose mostly 57.1 µM), most hits filed as activators; 2.5% of 73,000 active; note: nearly all actives have a fitted effect of over 55% in size
#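 Parental HEK 293 cells stably expressing a modified CNG channel (no TSHR) report cAMP rise as membrane depolarization. Membrane potential dye with 100 uM RO 20-1724 was loaded for 60 min at room temperature, then compound added for 30 min; fluorescence read at 590 nm.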
# A number is an active result; – = inactive; ? = inconclusive; · = no result given; ! = repeats disagree; [ ] = another dose, or the depositor's remark. Unless noted, calls come from the whole dose curve; as a rule, active = well fitted activation curve with a large enough effect; inconclusive = small, poorly fitted or top-dose-only effect; inactive = no such curve, though single readings can be large or run the other way.
SMILES,TSHR ag,Imprint erasure,HEK293 cAMP cs
Cc1ccc(C)c(N(C)C(=O)c2cn(C)c(=O)c3ccccc23)c1,·,–[10.9 µM],·
O=C(O)c1cc2c(cc1S(=O)(=O)O)[C@H]1[C@@H]([C@H]3[C@H]2[C@@]2(Cl)C(Cl)=C(Cl)[C@]3(Cl)C2(Cl)Cl)[C@]2(Cl)C(Cl)=C(Cl)[C@@]1(Cl)C2(Cl)Cl,–[11.4 µM],·,–[11.4 µM]
C=C[C@@]1(C)CC(=O)[C@@]2(O)[C@@]3(C)[C@H](O)CCC(C)(C)[C@@H]3[C@H](O)[C@H](OC(C)=O)[C@]2(C)O1,?,·,0.5µM
Cc1[nH]c2ccc(Br)cc2c1CCNC(=O)c1cc2ccccc2oc1=O,·,–[10.9 µM],·
CCCC[C@@H]1C[C@H]1C(NC(=O)c1ccco1)c1ccccc1 (some centres undefined),?,–,16µM
CCCCOc1ccccc1Cn1c(=O)sc2ccccc21,·,–[10.9 µM],·
CCOc1ccc(CNC(=O)c2cnc3sc(N(CC)CC)nn3c2=O)cc1OC,·,–[10.9 µM],·
CC[C@H](NC(C)C)[C@H](O)c1ccc(O)c(O)c1,?,–,0.251µM
Nc1nonc1-c1nc2ccccc2n1CC(=O)Nc1ccc(F)cc1,·,–[10.9 µM],·
COc1ccccc1-n1c(SC)nc(O)cc1=O,?,–,32µM
CC(C)(C)c1cc(/C=C(\C#N)C(N)=S)cc(C(C)(C)C)c1O,?,–,3.16µM
CCCCn1c(SCC(=O)N2CCC(C)CC2)nc2cc(S(N)(=O)=O)ccc21,–[11.4 µM],–,–
CN(C)c1ccc(CNC(=O)c2cnc3sc(N4CCCCCC4)nn3c2=O)cc1,·,–[10.9 µM],·
Cc1ccc(CNC(=O)C2CCC(CNS(=O)(=O)c3ccc4c(c3)CCCC(=O)N4)CC2)cc1 (centres undefined),·,–[10.9 µM],·
N=C(C[C@@H](O)COc1ccccc1-c1ccccc1)N1CCCCC1,?,–,32µM
CN(C)c1ncc2nc(-c3ccccc3)c(=O)n(Cc3ccc(F)cc3)c2n1,?,–,5µM
O=C(CSc1nc2c(cnn2-c2ccc(F)cc2)c(=O)[nH]1)N1CCCc2ccccc21,?,?,25µM
COc1cccc(OCc2nnc(SC)n2C)c1,–,–,–
COCCNc1nc(C)nc2c1nc(-c1ccccc1)n2CCN1CCCCC1,?,–,?
O=C(c1cnn2c(C(F)(F)F)cc(-c3ccco3)nc12)N1CCCCCC1,?,–,31.6µM
C=CC(=O)NC(C)C,?,–,–
CCc1ccc(NC(=O)Cn2cnc3sc(C)c(S(=O)(=O)N4CCC(C)CC4)c3c2=O)cc1,·,–[10.9 µM],·
COc1ccc(C(=O)n2c(-c3ccco3)nc3ccccc32)cc1,?,–,25µM
O=C(c1cn(-c2ccccc2)nc1-c1ccccc1)N1CCOCC1,–,–,–
CCN(CC)S(=O)(=O)c1cccc(-c2nnc(SCC(=O)c3cc(C)n(C)c3C)o2)c1,?,–,16µM
SMILES,TSHR ag,Imprint erasure,HEK293 cAMP cs
O=C(Nc1cc(C(F)(F)F)ccc1N1CCOCC1)C1Cc2ccccc2CN1C(=O)c1ccco1 (centres undefined),?,–,1.26µM
CC(=O)c1cc2c(cc1NC(=O)CN1CCN(c3cccc(C(F)(F)F)c3)CC1)OCO2,?,–,16µM
CCOc1ccc(CC(=O)Nc2ccc3nc(N4CCCCC4)cc(C)c3c2)cc1OCC,·,–[10.9 µM],·
Cc1cc(=O)[nH]c(SCC(=O)c2ccc(C)c(C)c2)n1,·,·,–
Cc1cc(C)c(OCC(=O)Nc2ccccc2N2CCOCC2)c(C)c1,?,–,?
COc1ccc(C(C)=O)cc1COC(=O)c1cccc(N(C)C)c1,?,–,?
CCn1c(COc2cccc(OC)c2)nnc1SCC(=O)Nc1ccccc1C(=O)OC,?,·,16µM
CC(C)Cn1c(=O)c(C(=O)NCc2ccccn2)c(O)c2ccccc21,?,–,25.1µM
Cn1cccc1C(=O)N1CCC[C@@]2(CCN(c3ccccn3)C2)C1,–,·,–
O=C(CSc1nccn1Cc1ccc(Cl)cc1)Nc1ccc2c(c1)OCCO2,·,–[10.9 µM],·
CSc1ccc(CNC(=O)C2CCN(c3nnc(-n4cccc4CNc4ccc(C)cc4)s3)CC2)cc1,·,–[10.9 µM],·
COc1cccc(Cn2c(=O)cnc3cnc(OCc4ccccc4)nc32)c1,?,–,?
CC(=O)OC[C@@H]1O[C@@H](O/N=C2/C[C@@H](O)[C@@H](O)[C@@H]3[C@@H]4C(=O)N(c5cccc(Oc6ccccc6)c5)C(=O)[C@H]4CC[C@H]23)[C@H](OC(C)=O)[C@H](OC(C)=O)[C@@H]1OC(C)=O,–[11.4 µM],·,–[11.4 µM]
N#CC(=NCCO)C1=C(O)c2ccccc2C1=O,–[11.4 µM],–[10.9 µM],–[11.4 µM]
Nc1nonc1-c1nc2ccccc2n1CC(=O)N1CCN(c2ccc(F)cc2)CC1,?,–,25µM
Cc1ccc(C)c(Cn2cc(S(=O)(=O)c3ccc(Cl)cc3)c(=O)c3cc(F)ccc32)c1,·,–[10.9 µM],·
CCOC(=O)c1cc(C)n(CC2CCC(C(=O)Nc3ccccc3OC)CC2)c1C (centres undefined),·,–[10.9 µM],·
CCc1cc2c(nc1CC)CCN(CC/C(C)=N/OC[C@@H](O)[C@@H]1O[C@@H]3OC(C)(C)O[C@@H]3[C@H]1O)C2,–[11.4 µM],·,–[11.4 µM]
CC(=O)c1cccc(NC(=O)C2CCN(S(=O)(=O)c3ccc4c(c3)CCCN4C(C)=O)CC2)c1,·,–[10.9 µM],·
O=C(Nc1cc(C(F)(F)F)ccc1N1CCCCC1)c1ccco1,?,–,?
CCCCn1c(NC(=O)CC)c(C#N)c2nc3ccccc3nc21,?,–,25.1µM
Cc1ccc(S(=O)(=O)N2Cc3ccccc3CC2C(=O)Nn2cnnc2)cc1 (centres undefined),–,–,–
COC(=O)c1cc(NC(=O)C2COc3ccccc3O2)cc(C(=O)OC)c1 (centres undefined),?,–,?
COc1cccc(Cn2c(=O)n(-c3ccc(Br)cc3F)c(=O)c3sc4ccccc4c32)c1,·,–[10.9 µM],·
COC1=CC(=O)C[C@@H](C)[C@@]12Oc1c(Cl)c(OC)cc(OC)c1C2=O,·,·,–
SMILES,TSHR ag,Imprint erasure,HEK293 cAMP cs
Cc1ccc(NC(=O)Cn2c(=O)c3ccc(Cl)cc3n3nncc23)cc1,·,–[10.9 µM],·
CCCC[C@@H]1C[C@H]1C(NS(=O)(=O)c1cccc2cccnc12)c1ccc(-c2ccccc2)cc1 (some centres undefined),–,–,–
C=C[C@]1(C)CC(=O)[C@@]2(O)[C@@]3(C)C(O)CCC(C)(C)C3C(O)C(OC(C)=O)[C@@]2(C)O1 (some centres undefined),·,–,·
CCn1c(SCC(=O)Nc2nccs2)nnc1-c1cc2cccc(OC)c2o1,–,·,–
COc1ccc(-c2nnc(CSc3nc4ccccc4c(=O)n3CC(C)C)o2)cc1OC,?,–,7.9µM
COc1ccc(OC)c(NC(=O)CSCc2cnn(-c3ccccc3)c2-n2cccc2)c1,?,–,25µM
O=C(Nc1ccccc1)N1CC[C@@]2(CCCN(C(=O)c3csnn3)C2)C1,–,·,–
CCC(=O)N(Cc1cc2cc(OC)ccc2[nH]c1=O)c1ccc(C)cc1C,?,–,31.6µM
COCCn1c(=O)c(-c2cccc(C#N)c2)nc2cnc(Oc3ccccc3)nc21,–,–,–[0.457 µM]
O=C1OC2(c3cc(Br)c(O)c(Br)c3Oc3c2cc(Br)c(O)c3Br)c2c(Cl)c(Cl)c(Cl)c(Cl)c21,?,–,16µM
CCCCNc1cc(C)nc(NCc2ccccc2)n1,?,–,6.3µM
Cc1cc(C)cc(N(CC(=O)Nc2cccc(C)n2)S(=O)(=O)c2c(C)noc2C)c1,?,–,?
CCCCCCCC/C=C\CCCCCCCC(N)=O,–,–,–
O=C1CCC(=O)N1CN(C(=O)c1ccco1)c1ccccc1,–,–,–
COc1ccc(NC(=O)CSc2nnc(-c3ccoc3C)n2CCc2ccccc2)cc1,25µM,–,–

# High-throughput results: PubChem, National Center for Advancing Translational Sciences (NCATS)
